Sampled rows, rich in hits. Any-hit rate of the full collection: about 12%.
Sfp inh = qHTS Assay for Inhibitors of Bacillus subtilis Sfp phosphopantetheinyl transferase (PPTase) | AID 1490, 2009 | Potency, µM, hits mostly inhibitors | Biochemical Sfp PPTase activity, qHTS | 4'-phosphopantetheinyl transferase ffp (Bacillus subtilis), Q9F4F7 | 310,000 compounds, 3.5% hits;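 also: the enzyme is Sfp with the accession as filed and its product quenches rhodamine fluorescence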
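Step 1, compound plus 15 nM Sfp-PPTase, 15 min, room temperature. Step 2, add rhodamine-CoA (5 uM) and BHQ-2-YbbR (12.5 uM). Step 3, read 525/598 nm fluorescence at 0 and 30 min.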
G9a inh = qHTS Assay for Inhibitors of Histone Lysine Methyltransferase G9a. Histone-lysine N-methyltransferase EHMT2 (Homo sapiens), Q96KQ7. G9a H3K9 monomethylation, AlphaScreen, 2 h. Potency, µM (doses to about 102 µM), actives largely listed as inhibitors. 350,000 compounds, 8.8% hits. AID 504332, 2011; also: nearly all actives have a fitted effect of over 75% in size
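Chemiluminescent proximity detection of H3K9 monomethylation, read after 10 min bead incubation in the dark. Reaction: 20 nM G9a, 500 nM biotin-H3K9 peptide, 20 uM SAM cofactor, 2 h, room temperature, following 15 min enzyme-compound preincubation.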
BAZ2B inh = qHTS Assay for Inhibitors of BAZ2B; AlphaScreen BAZ2B-H3K14Ac peptide displacement; Potency, µM (top dose mostly 114 µM), actives largely listed as inhibitors; 360,000 compounds, 4.4% hits; AID 504333, 2011; also: nearly all actives have a fitted effect of over 60% in size
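BAZ2B (50 nM) with biotin-H3(5-23)K14Ac peptide (50 nM) in PBS pH 7.4, 0.01% Tween-20, preformed 30 min, then compound 30 min at room temperature; top concentration 110uM. AlphaScreen streptavidin donor/nickel chelate acceptor beads (10 ug/mL final), 20 min dark, signal read.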
L3MBTL1 block = qHTS Assay for the Inhibitors of L3MBTL1 | Potency, µM (titrated, usually from 57.1 µM), most hits filed as inhibitors | 230,000 compounds, 0.66% hits | AlphaScreen L3MBTL1–H3K9me1 peptide binding | AID 485360, 2010; also: nearly all actives have a fitted effect of over 60% in size
Target sequence (Q9Y468 whole entry, looked up): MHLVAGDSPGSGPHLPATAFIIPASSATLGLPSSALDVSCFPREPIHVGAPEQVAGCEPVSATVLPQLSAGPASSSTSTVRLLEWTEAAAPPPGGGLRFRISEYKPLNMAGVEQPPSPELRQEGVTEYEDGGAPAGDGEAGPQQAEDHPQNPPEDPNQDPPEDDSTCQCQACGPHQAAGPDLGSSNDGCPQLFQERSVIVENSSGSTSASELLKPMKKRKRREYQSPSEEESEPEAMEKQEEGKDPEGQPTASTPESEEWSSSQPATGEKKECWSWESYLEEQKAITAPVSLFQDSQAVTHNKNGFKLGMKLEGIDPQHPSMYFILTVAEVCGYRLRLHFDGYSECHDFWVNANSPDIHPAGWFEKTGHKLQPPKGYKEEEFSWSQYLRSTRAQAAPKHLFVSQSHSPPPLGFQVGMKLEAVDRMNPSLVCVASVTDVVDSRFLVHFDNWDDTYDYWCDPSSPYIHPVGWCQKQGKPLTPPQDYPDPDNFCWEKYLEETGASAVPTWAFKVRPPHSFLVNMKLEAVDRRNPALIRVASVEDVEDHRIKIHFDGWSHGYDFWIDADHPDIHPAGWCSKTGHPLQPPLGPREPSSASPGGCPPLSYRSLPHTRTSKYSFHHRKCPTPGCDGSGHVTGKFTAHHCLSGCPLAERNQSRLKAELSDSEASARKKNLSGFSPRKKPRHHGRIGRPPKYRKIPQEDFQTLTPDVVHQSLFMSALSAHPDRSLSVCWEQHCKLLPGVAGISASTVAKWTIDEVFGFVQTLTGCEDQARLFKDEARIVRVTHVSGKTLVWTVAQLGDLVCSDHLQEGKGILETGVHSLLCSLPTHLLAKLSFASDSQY
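Read-out is AlphaScreen signal from streptavidin donor and nickel chelate acceptor beads (10 ug/mL final each) bridging L3MBTL1 (50 nM) and biotinylated K9-monomethylated H3(1-15) peptide (75 nM), after 30 min compound exposure at room temperature.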
HP1b binding inh = HTS for Inhibitors of HP1-beta Chromodomain Interactions with Methylated Histone Tails. Chromobox protein homolog 1 (Homo sapiens), P83916. Potency, µM (highest dose often 114 µM), hits mostly inhibitors. 390,000 compounds, 0.56% hits. AID 540317, 2011. AlphaScreen HP1-beta / biotin-H3K9me3 peptide binding; also: nearly all actives have a fitted effect of over 70% in size
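AlphaScreen: HP1-beta (50 nM) preformed 30 min with biotin-H3(1-18)K9me3 peptide (50 nM) in PBS pH 7.4, 0.01% Tween-20. Compound added for 30 min at RT, then streptavidin donor/nickel chelate acceptor beads (10 ug/mL) for 30 min.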
JMJD2A Tudor = qHTS Assay for Inhibitors of JMJD2A-Tudor Domain. AID 504339, 2011. 390,000 compounds, 4.4% hits. Potency, µM (series often up to 114 µM), hits mostly inhibitors. AlphaScreen JMJD2A-Tudor / H3K4me3 peptide binding. Lysine-specific demethylase 4A (Homo sapiens), O75164; also: nearly all actives have a fitted effect of over 50% in size
Numbers stand for hits; [ ] = another dose, or the depositor's remark. Calls follow the shape of the dose curve; as a rule, active = well fitted curve in the direction sought with a large enough effect; inconclusive = small, poorly fitted or top-dose-only effect, or another doubt; inactive = no such curve, though single readings can be large; an effect the other way counts as inactive or inconclusive.

Screening O=C(CN1CCN(S(=O)(=O)c2ccc3c(c2)OCCO3)CC1)Nc1cccc(F)c1 returned G9a inh 56µM, BAZ2B inh inactive, L3MBTL1 block inactive, HP1b binding inh inactive and JMJD2A Tudor inactive.
COc1ccc(CN2CCN(CC(O)Cn3c4ccccc4c4ccccc43)CC2)cc1 (stereo unspecified) was read as Sfp inh inactive, G9a inh inactive, BAZ2B inh inconclusive, L3MBTL1 block inactive, HP1b binding inh inactive and JMJD2A Tudor inconclusive.
Screening COc1ccc(CCNc2c3ccccc3nc3ccccc23)cc1OC returned Sfp inh inactive, G9a inh inconclusive, BAZ2B inh inactive, L3MBTL1 block inactive, HP1b binding inh inactive and JMJD2A Tudor inactive.
Screening Cc1cccc(N2CCN(C(=S)c3ccccc3)CC2)c1 returned Sfp inh inconclusive, G9a inh inconclusive, BAZ2B inh inactive, L3MBTL1 block inactive, HP1b binding inh inactive and JMJD2A Tudor inactive.
For Cc1cc(C#N)c(C)n1-c1cc(S(=O)(=O)N2CCOCC2)ccc1N1CCCC1 the results were Sfp inh 40µM, G9a inh 6.3µM, BAZ2B inh inactive, HP1b binding inh inactive and JMJD2A Tudor inconclusive.
`CC(NCCOCCOc1ccccc1)c1ccccc1` (stereo unspecified) gave Sfp inh inactive, G9a inh inactive, BAZ2B inh inactive, L3MBTL1 block inactive, HP1b binding inh inactive and JMJD2A Tudor inactive.
CCOCCOC(=O)CCSc1n[nH]c(=O)[nH]c1=O was read as Sfp inh inactive, G9a inh 50.1µM, BAZ2B inh inactive, L3MBTL1 block inactive, HP1b binding inh inactive and JMJD2A Tudor inactive.
For O=C(N/N=C/c1ccc(N2CCOCC2)o1)c1cccc(F)c1 the results were Sfp inh 8.9µM, G9a inh 7.1µM, BAZ2B inh inactive, L3MBTL1 block inactive, HP1b binding inh inactive and JMJD2A Tudor inconclusive.
`Cc1ccc(N2CC(C(=O)Nc3nnc(SCc4ccccn4)s3)CC2=O)cc1` (stereo unspecified) gave Sfp inh inactive, G9a inh 45µM, BAZ2B inh inactive, HP1b binding inh inactive and JMJD2A Tudor inactive.
O=C(Nc1cccc(Cl)c1)C1CCN(S(=O)(=O)Cc2ccccc2)CC1 was read as G9a inh inactive, BAZ2B inh inactive, HP1b binding inh inactive and JMJD2A Tudor inactive.
`COc1ccc(-n2c(/C=C/c3ccccc3F)nc3cc(OC)c(OC)cc3c2=O)cc1Cl` gave G9a inh inactive, BAZ2B inh inactive, HP1b binding inh inactive and JMJD2A Tudor inactive.
CCN1CCCc2cc(CN(CCN3CCOCC3)C(=S)Nc3cccc(OC)c3)ccc21 was read as Sfp inh inactive, G9a inh inconclusive, BAZ2B inh 14.1µM, HP1b binding inh inconclusive and JMJD2A Tudor 50.1µM.
For COc1cccc(OCc2cc(C3Nc4ccccc4C(=O)N3c3ccccc3)ccc2OC)c1 (stereo unspecified) the results were HP1b binding inh inactive and JMJD2A Tudor inactive.
For N#Cc1c2c(c(-c3ccccc3Cl)[nH]c1=S)CCCC2 the results were Sfp inh inconclusive, G9a inh inactive[12.7 µM], BAZ2B inh inactive, L3MBTL1 block inactive, HP1b binding inh inactive and JMJD2A Tudor inactive.
C(=C\c1ccco1)/c1nc2ccccc2[nH]1 was read as Sfp inh 39.8µM, BAZ2B inh inconclusive, L3MBTL1 block inactive, HP1b binding inh inactive and JMJD2A Tudor inactive.
Screening Cc1cccc(NC(=O)c2c(NC(=O)c3ccco3)sc3c2CCC(C(C)(C)C)C3)c1 (stereo unspecified) returned G9a inh inactive, BAZ2B inh inactive, HP1b binding inh inactive and JMJD2A Tudor inactive.
`Ic1ccc(N2CCN(Cc3c[nH]c4ncccc34)CC2)cc1` gave Sfp inh inactive, G9a inh 24µM, BAZ2B inh 50µM, L3MBTL1 block inactive, HP1b binding inh inactive and JMJD2A Tudor 89µM.
Screening O=c1c(S(=O)(=O)c2ccccc2)cn(Cc2ccccc2)c2cc(N3CCOCC3)c(F)cc12 returned G9a inh inactive, BAZ2B inh inactive, HP1b binding inh inactive and JMJD2A Tudor inactive.
For COc1ccc(C(C(=O)NC2CCCC2)N(CC2CCCO2)C(=O)Cc2cccs2)cc1OC (stereo unspecified) the results were Sfp inh inactive, G9a inh inactive, BAZ2B inh inactive, L3MBTL1 block inactive, HP1b binding inh inactive and JMJD2A Tudor inactive.
CCN(CC(=O)Nc1ccc(OC)cc1)C(=O)Cc1ccc(OC)c(S(=O)(=O)N2CCOCC2)c1 was read as G9a inh inactive[12.7 µM], BAZ2B inh inactive, L3MBTL1 block inactive, HP1b binding inh inactive and JMJD2A Tudor inactive.
Screening CCOc1cc(/C=N/NC(=O)c2cc(-c3cccnc3)nc3ccccc23)ccc1O returned Sfp inh inactive, G9a inh inactive, BAZ2B inh inactive, L3MBTL1 block inactive, HP1b binding inh inactive and JMJD2A Tudor inactive.
For CCCNC(=S)Nc1ccc(Cl)cc1Cl the results were Sfp inh inactive, G9a inh inactive, BAZ2B inh inactive, L3MBTL1 block inactive, HP1b binding inh inactive and JMJD2A Tudor inactive.
For N#Cc1c(-c2ccncc2)c2c([nH]c1=S)CCCC2 the results were Sfp inh 5µM, G9a inh 2.2µM, BAZ2B inh inconclusive, L3MBTL1 block inactive, HP1b binding inh inactive and JMJD2A Tudor 2.2µM.
CC(=O)Oc1ccc(N2C(=O)C3C4C=CC(C5CC45)C3C2=O)cc1[N+](=O)[O-] (stereo unspecified) was read as Sfp inh 56µM, G9a inh inconclusive, BAZ2B inh inactive, L3MBTL1 block inactive, HP1b binding inh inactive and JMJD2A Tudor inactive.
For CCC[n+]1c2ccccc2cc2ccccc21 the results were Sfp inh 50µM, G9a inh 3.5µM, BAZ2B inh 45µM, HP1b binding inh inactive and JMJD2A Tudor 20µM.
`CC(C)Nc1cc(N2CCN(C3CCCCC3)CC2)c2noc3c2c1C(=O)c1ccccc1-3` gave G9a inh inconclusive, BAZ2B inh 12.6µM, HP1b binding inh inconclusive and JMJD2A Tudor 22.4µM.
Screening Cc1c(C)n(C)c2ccc(C(=O)NCCCN3CCN(c4ccccc4F)CC3)cc12 returned Sfp inh inactive, G9a inh 44.7µM, BAZ2B inh inconclusive, HP1b binding inh inconclusive and JMJD2A Tudor 56.2µM.
`CCCc1ccc(C2=Nn3c(nnc3C(C)C)SC2)cc1` gave Sfp inh 22µM, G9a inh 8.9µM, BAZ2B inh inactive, HP1b binding inh inconclusive and JMJD2A Tudor inactive.

From PubChem BioAssay
